In the OligoGym collection:

Biological target: SLC50A1
Assay: pooled miR-30 sensor sort-seq; sequence = guide strand
Conditions: shRNA
Also: reference of the scale not given here.

Sequence	sensor-assay potency score (higher = more potent)
ATATAGGGATCTCTGAGTCGAA	-0.899
TCGCATGTGCCTGAGGTCCGAG	-1.22
TCTGACGTTGTCCACACTCCGG	-1.36
TTCCTGTCTTGCTCCTGGGGGT	-0.7
TATAGGGATCTCTGAGTCGAAA	-1.32
TTAGTTTGAATCACCTTAGCCA	0.6
TCTGAGTCGAAACCCATAGAGG	-1.58
TTATCCTCAAAGTCATCTCTTG	-0.683
TAGTTTGAATCACCTTAGCCAA	-1.16
TTGATTTAGTTTGAATCACCTT	-0.06
TTGGACACCATGATATAGGGAT	0.348

Biological target: SLC5A9
Assay: as above
Conditions: shRNA

Sequence	sensor-assay potency score (higher = more potent)
TAACAAGTCATGTCTCTCCAAC	-0.907
TTCTACTCTCAAGACACACATT	-0.868
TAGGCGTGCAGACCAACTCTGG	-1.48
TGTTGGAACATCCCACTCGGGC	-1.24
TTCTTTGGCAGACATCAGGGTC	-0.689
TGGTCTGTGCACCAACACCAGG	-1.88
TAGTCCATTGTCTAAGAGCTTT	-1.07
TTAGAGAGTAGGAAGAGGCAGA	0.115
AGGAACACCACAAACACTCTGC	-0.94
TTGTTTAATCTGTCTACACTGA	-0.279
TTAACAAGTCATGTCTCTCCAA	-0.0979
TTGTCTAAGAGCTTTCTGCCCA	-0.317

Biological target: SLC6A11
Assay: as above
Conditions: shRNA

Sequence	sensor-assay potency score (higher = more potent)
TTAACTGTCACCATCCGTGGGC	0.397
TTCAATGTTATCATAGAACCGG	-0.488
ATAATTGTTATAACTTCCCAGA	-0.808
TACAAGTAGAACTTGATGCCCT	0.00476
TTCACTTGTGAACTGCCCCAGA	-0.108
TTCTGCAGAGACACATGGCTGT	0.541
TCAATGTTATCATAGAACCGGT	-0.663
TAGGAGAAAAAGATCTGCGTTC	-0.00212
TAGGAGATAACAGACAAGGCTA	0.294
TAGAACTTGATGCCCTCTGAGG	-1.22
TCATTAACTGTCACCATCCGTG	-0.565
TTATCATAGAACCGGTTGCTTC	-1.38

Biological target: SLC6A17
Assay: as above
Conditions: shRNA

Sequence	sensor-assay potency score (higher = more potent)
TTTCTCAGCATTCTCGACCACA	-0.65
TATAGTAGAGTGTCTCTCCTGG	0.772
TACATCTCCATGTAGTCCTTTG	-1.15
TTCTTGGTTCCATAAATCCAGG	-1.41
TTGTCCTGCTTATTGTAGCTGG	-0.728
